Screening data (PubChem)
Pf growth 48h: P. falciparum growth inhibition at 48 hours (one generation). AID 504832. P. falciparum luciferase growth in erythrocytes, 48 h. actives 5.9% (n = 310,000). Potency, µM (doses to about 28.7 µM), inactives show at the top dose activity change, negative = inhibition, most hits filed as inhibitors; note: potency is the fitted concentration of half-maximal effect; % is set by controls: 0 for no effect and ±100 for the full control effect
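First compound was added to culture medium, then infected red cells at 0.1% parasitemia and 2% hematocrit (final). After incubation at 37 C under 5% CO2, luciferase detection reagent was dispensed and light output recorded.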
Cycloheximide cs: counter-screen hit for Shiga toxin inhibitors, cycloheximide; cell reporter, cycloheximide protein synthesis inhibition counterscreen; max response, %; actives 12% (n = 300,000); in the data active = max response mostly above about 13%, no sharp cut-off; inactive = mostly below about 14%; note: read at 38.3 µM for the half of the compounds with a filed dose; 0% is about no effect
Pf growth 96h: P. falciparum growth inhibition at 96 hours; P. falciparum luciferase reporter growth, 96 h; Potency, µM (highest dose often 28.7 µM), for the others: at the highest dose activity change, negative = inhibition, hits mostly inhibitors; actives 6.9% (n = 320,000); note: potency is the fitted concentration of half-maximal effect; % is set by controls: 0 for no effect and ±100 for the full control effect
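Readout is luminescence from an integrated firefly luciferase in P. falciparum. Red cells, 2% hematocrit and 0.05% parasitemia final, were cultured with compound through two parasite generations (96 hours) at 37 C, 5% CO2.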
NS1 inh: inhibitors of influenza NS1 protein function. Potency, µM (top dose mostly 46.1 µM), without a hit: top-dose activity, positive = more growth. actives 0.4% (n = 270,000). AID 2326; calls by dose curve; note: potency is the fitted concentration of half-maximal effect; actives are rising curves; nearly all actives have a fitted effect of over 50% in size
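A cell-based growth assay was used: compounds that relieve NS1-induced slow growth of budding yeast raise OD600. Assay medium was yeast nitrogen base with ammonium sulphate and -URA supplement, pH 6.0, with 2% galactose.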
Shiga toxin inh: blocks Shiga toxin action in Vero cells. Vero cells, Shiga toxin protein synthesis inhibition reporter. inhibition, % at 38.7 µM. actives 9.2% (n = 290,000). AID 2315; in the data active = inhibition mostly above about 28%, no sharp cut-off; inactive = mostly below about 43%; note: 0% is about no effect
* marks the source's active call; other numbers are inactive results; ? = inconclusive; / = no result shown. The list is not random: actives were taken first. Their share in the collection is about 21%. Unless noted, calls come from the whole dose curve; as a rule, active = well fitted inhibition curve with a large enough effect; inconclusive = small, poorly fitted or top-dose-only effect, or another doubt; inactive = no such curve, though single readings can be large or run the other way.

SMILES | Pf growth 48h | Cycloheximide cs | Pf growth 96h | NS1 inh | Shiga toxin inh
Cc1cc(C)c(S(=O)(=O)N2CCCCC2CCNC(=O)C(=O)NCCN2CCOCC2)c(C)c1 (configuration not stated) | -1% | / | 0% | / | /
Cc1cc(C(=O)N/N=C/c2cccc3ccccc23)c(C)o1 | 39% | 29* | ? | -12% | 41
CC1CCN(C(=O)COC(=O)C2CCN(S(=O)(=O)c3ccc(Cl)c(C(F)(F)F)c3)CC2)CC1 | ? | / | 24% | / | /
COc1ccc(CC(=O)Nc2ccc(/C(C)=N/NC(=O)c3ccc(OC)cc3OC)cc2)cc1 | -11% | 28* | 36% | -4% | 50*
CC(=O)CSc1ccc(-c2nc3ccccc3[nH]2)cn1 | 75% | 16* | 8.3µM* | -38% | /
CC1CCCN(C(=O)COC(=O)Cc2c(F)cccc2Cl)C1 (configuration not stated) | 54% | 44* | 48% | 9% | 67*
COc1ccc(C(=O)c2ccc(OC)c(OC)c2)cc1 | / | 10 | -18% | -22% | 17
NC(=O)CSc1nc(C2CC2)nc2sc3c(c12)CCCC3 | 151% | 19* | ? | 6% | 47*
COc1ccccc1OCC(=O)N/N=C1\CCc2ccccc21 | 69% | 38* | / | -9% | 92*
O=C(NCCc1ccccc1)C1(c2ccccc2)CCCC1 | -22% | -1 | 13µM* | -8% | /
c1ccc2c(-c3c[nH]c4ccccc34)c3ccccc3nc2c1 | ? | -4 | 3.7µM* | -12% | -10
Cn1cccc1C(=O)NCC1CCCCC1 | ? | 12 | ? | 2% | 11
COc1ccc2[nH]c3c(=O)n(CCCN4CCOCC4)cnc3c2c1 | 24% | -1 | 20% | 2% | 33
Cc1ccc(C2CC(=O)N3CN(c4ccc(Br)cc4)CSC3=C2C#N)o1 (configuration not stated) | / | 5 | 4.7µM* | ? | 24
CCOc1ccc(N(CC(=O)NCc2ccco2)C(=O)CCC(=O)Nc2nccs2)cc1 | 0% | -4 | 12% | -5% | -11
COc1ccc(/C(N)=N/OC(=O)Cc2ccc(C)cc2)cc1 | 54% | 30* | -9% | -8% | 50*
O=C(O)CC(CC(=O)N1CCN(C(=O)c2ccco2)CC1)c1ccccc1 (configuration not stated) | 124% | 10 | 23% | 0% | 3
COc1ccc(-c2c3c(=O)n(C)c(=O)n(C)c3cn2-c2ccccc2)cc1 | ? | -2 | ? | 0% | -1
CC(=O)c1ccc(-c2cccs2)s1 | 50% | 24* | 22% | / | 36*
Cc1ccc(N(C(=O)CCCC(=O)Nc2ccccn2)C(C(=O)NC2CCCC2)c2ccc(O)cc2)cc1C (configuration not stated) | ? | 3 | -45% | -6% | -5
CCS(=O)(=O)Nc1ccc(C2=NN(C(=O)c3ccco3)C(c3cccc(F)c3)C2)cc1 (configuration not stated) | ? | -1 | ? | / | 15
Cc1ccc(NC(=O)COc2ccc(N(C)S(=O)(=O)c3ccc(F)cc3)cc2)cc1 | ? | / | 10µM* | / | /
CC1CC(=O)N(c2ccc(C(C)C)cc2)C(=O)C1 | -26% | -1 | 27% | 18% | 3
CC1CCN(C(=O)CSc2nc3ccccc3s2)CC1 | / | 34* | 163% | -15% | 45
COc1ccc(Nc2nc3ccccc3c(=O)s2)c(OC)c1 | ? | -3 | ? | ? | 18
SMILES | Pf growth 48h | Cycloheximide cs | Pf growth 96h | NS1 inh | Shiga toxin inh
CCc1oc(C(=O)OC)cc1CSC(=N)N | ? | 0 | ? | 8% | 12
CCc1ccc(-c2nc(CS(=O)CC(=O)NC3CCCCCC3)c(C)o2)cc1 (configuration not stated) | 21% | 14* | 8.3µM* | ? | 15
CCCN1Cc2cccc(C(=O)Nc3ccc(-c4nc5ccccc5[nH]4)cc3)c2C1=O | 2.3µM* | 18* | -13% | 13% | 8
CSc1nnc(Cc2sc(-c3ccccc3)nc2-c2ccccc2)o1 | / | 11 | 0% | 0% | -12
O=C(O)c1cc(S(=O)(=O)NC23CC4CC(CC(C4)C2)C3)ccc1Cl | 11% | -3 | 12% | 8% | -8
Cc1ccc2c(C)c(C(=O)N3CCN(Cc4ccccn4)CC3)oc2c1C | -8% | 17* | ? | -11% | 18
N#Cc1c(-c2ccccc2Cl)noc1/C=C/Nc1ccc(C(=O)O)cc1 | 72% | 17 | 71% | 20% | 35
O=C(O)Cc1ccc(S(=O)(=O)Nc2ccccc2C(=O)O)cc1 | 15% | -3 | 8% | / | -4
N=C1[C@@H](O)[C@]2(I)c3ccccc3N3C(=N)[C@H](O)[C@@H]4c5ccccc5N1[C@@H]4[C@@H]32 | / | / | / | 0% | /
CCN1C(=O)c2cccc3c(NC(=O)c4ccc5c(c4)OCCO5)ccc1c23 | -16% | 13* | ? | 2% | 10
CCCC(=O)Nc1cc(OC)c(C(=O)OC)cc1Cl | 26% | -2 | 11% | -4% | 33
N#CC(C#N)=Cc1cc(O)c(O)c(O)c1 | 7.6µM* | / | 11µM* | 16% | /
CCOC(=O)c1c(S(=O)(=O)NCC(=O)NCc2ccc(C)cc2)c(C)n(C)c1C | -4% | -1 | ? | -2% | -8
CC(C)(O)C#Cc1ccc(CN2CCN(Cc3ccsc3)C(CCO)C2)s1 (configuration not stated) | -4% | -1 | 8.3µM* | -5% | -10
O=C(NCCCN1CCCC1=O)c1ccc2c(c1)NC(=O)C(N1CCOCC1)S2 (configuration not stated) | -4% | -3 | 0.93µM* | 2% | -9
OC(CNCCc1ccccc1)COc1ccc(OCC(O)CNCCc2ccccc2)cc1 (configuration not stated) | 1.7µM* | -2 | 3.7µM* | -4% | -11
CCc1cc(=O)oc2c(C)c(OCC(=O)N3CCCc4ccccc43)ccc12 | 12µM* | -3 | / | -32% | -16
CCCCN(CC)CCCNC(=O)c1cn(C)c2ccc(S(=O)(=O)N(C)C3CCCCC3)cc2c1=O | ? | 22 | 15µM* | -1% | -8
N[C@@H](Cc1cnc[nH]1)C(=O)O | -2% | / | 5% | 3% | /
CC(CCc1ccccc1)NCC(O)c1ccc(O)c(C(N)=O)c1 (configuration not stated) | 13µM* | -3 | ? | -5% | 5
NC(=O)c1ccsc1NC(=O)c1coc2ccccc2c1=O | 96% | 24* | 493% | 7% | 104*
c1ccc(-c2csc(Nc3ccccn3)n2)cc1 | 200% | 60* | 76% | -12% | 82*
CCOc1ncccc1C(=O)OCc1c(F)cccc1Cl | 26% | 4 | 9% | / | -8
O=C(NCNC(=O)c1ccccc1)c1ccccc1 | / | -1 | -2% | 2% | -11
